The values that follow come from the supplement of paper PMC10037445.

In all, about 2,900 compounds were measured (“NF-kB SEAP reporter activity, fold change vs agonist alone”: median about 0.99, highest 2% from about 2.6 on). The list comes from a sample in which the highest values are over-represented; it also holds similar structures and randomly drawn compounds.

The subject of experiment [1] is RAW-Dual. Description: NF-kB SEAP reporter activity, fold change vs agonist alone; higher = enhanced NF-kB activity. In a few lines: (§1)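 Cytotoxic wells were those whose IncuCyte confluency was below 70% of agonist controls in both mask sets. The cells were RAW-Dual macrophages at 50,000 cells/well in DMEM on 384-well plates, dosed with 50 nL of library stock by pin tool, stimulated with a PRR agonist 1 h later, and kept at 37 °C, 5% CO2 for 20 hours. IRF and NF-κB reporter activity, as fold change over agonist-alone wells, came from supernatant read by QuantiLuc luminescence and QuantiBlue absorbance, respectively.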

Experiment [2] relates to RAW-Dual. Description: NF-kB SEAP reporter activity, fold change vs agonist alone; cytotoxicity flag (confluency mask): cytotoxic (confluency <70% of control); higher = enhanced NF-kB activity. In a few lines:
as §1

The test system of experiment [3] is RAW-Dual. Kind of experiment: NF-kB SEAP reporter activity, fold change vs agonist alone; cytotoxicity flag (confluency mask): not cytotoxic; higher = enhanced NF-kB activity. In a few lines:
as §1

Where [4] appears, read: library stock concentration (final ~1000-fold dilution): 10 mM, cytotoxicity flag (confluency mask): cytotoxic (confluency <70% of control), agonist: Imiquimod (TLR7) […].
Setting [5] is: library stock concentration (final ~1000-fold dilution): 10 mM, cytotoxicity flag (confluency mask): cytotoxic (confluency <70% of control), agonist: MPLA (TLR4) […].
[6] abbreviates: agonist: ODN 1826 (TLR9) 0.5 ug/mL.
Setting [7] is: agonist: Pam2CSK4 (TLR2/6) 0.1 ug/mL.
Where [8] appears, read: agonist: Pam3CSK4 (TLR2/1) 0.1 ug/mL.
Setting [9] is: library stock concentration (final ~1000-fold dilution): 10 mM, cytotoxicity flag (confluency mask): not cytotoxic, agonist: Imiquimod (TLR7) […].
[10] abbreviates: library stock concentration (final ~1000-fold dilution): 10 mM, cytotoxicity flag (confluency mask): not cytotoxic, agonist: MPLA (TLR4) […].

On to `COc1ccc(-c2oc3c(CC=C(C)C)c(O)cc(O)c3c(=O)c2OC2OC(C)C(O)C(O)C2O)cc1` (centres undefined), for which the “NF-kB SEAP reporter activity” value in experiment [1] (setting [4]) came to 1.82; in experiment [1] (setting [5]), 1.45.
Consider `COc1ccc(-c2oc3c(CC=C(C)C)c(O)cc(O)c3c(=O)c2OC2OC(C)C(O)C(O)C2O)cc1` (centres undefined) (library stock concentration (final ~1000-fold dilution): 10 mM), for which the “NF-kB SEAP reporter activity” value was 2.22 in experiment [2] (agonist: LPS (TLR4) 0.1 ug/mL), 0.553 in experiment [2] (setting [6]), 0.251 in experiment [2] (setting [7]) and 0.457 in experiment [2] (setting [8]).
Take `CSC1(C(=O)Nc2ccc3[nH]nc(-c4ccc(OC(C)C)nc4)c3c2)CCN(CC(=O)N2CC=C(c3ccc(-c4ncn(C)n4)cc3)CC2)C1` (centres undefined) (library stock concentration (final ~1000-fold dilution): 10 mM): the “NF-kB SEAP reporter activity” value was determined as 0.407 in experiment [3] (agonist: LPS (TLR4) 0.1 ug/mL), 0.343 in experiment [3] (setting [6]), 0.0837 in experiment [3] (setting [7]) and 0.136 in experiment [3] (setting [8]).
For the compound `CSC1(C(=O)Nc2ccc3[nH]nc(-c4ccc(OC(C)C)nc4)c3c2)CCN(CC(=O)N2CC=C(c3ccc(-c4ncn(C)n4)cc3)CC2)C1` (centres undefined), the “NF-kB SEAP reporter activity” value in experiment [1] (setting [9]) was 0.202; in experiment [1] (setting [10]) it was 0.321.
Turning to `CC(C)(C)c1nc(-c2ccc(NC(=O)Nc3cccc(C(F)(F)F)c3)c3ccccc23)c2c(N)nccn12`, the “NF-kB SEAP reporter activity” value in experiment [1] (setting [4]) was found to be 0.139; in experiment [1] (setting [5]), 0.252.
For `CC(C)(C)c1nc(-c2ccc(NC(=O)Nc3cccc(C(F)(F)F)c3)c3ccccc23)c2c(N)nccn12` (library stock concentration (final ~1000-fold dilution): 10 mM), the “NF-kB SEAP reporter activity” value was 0.488 in experiment [2] (agonist: LPS (TLR4) 0.1 ug/mL), 0.163 in experiment [2] (setting [6]), 0.0888 in experiment [2] (setting [7]) and 0.136 in experiment [2] (setting [8]).
Regarding `CNC(=O)c1cc(Oc2ccc(NC(=O)Nc3ccc(Cl)c(C(F)(F)F)c3)c(F)c2)ccn1.O` (library stock concentration (final ~1000-fold dilution): 10 mM), the “NF-kB SEAP reporter activity” value is 0.727 in experiment [3] (agonist: LPS (TLR4) 0.1 ug/mL), 0.502 in experiment [3] (setting [6]), 0.166 in experiment [3] (setting [7]) and 0.205 in experiment [3] (setting [8]).
`CNC(=O)c1cc(Oc2ccc(NC(=O)Nc3ccc(Cl)c(C(F)(F)F)c3)c(F)c2)ccn1.O`: in experiment [1] (setting [10]), the “NF-kB SEAP reporter activity” value came to 1.58.
Consider `Cc1[nH]c(C=C2C(=O)Nc3ccc(F)cc32)c(C)c1C(=O)NCCN1CCCC1` (library stock concentration (final ~1000-fold dilution): 2 mM), for which the “NF-kB SEAP reporter activity” value was 1.04 in experiment [3] (agonist: LPS (TLR4) 0.1 ug/mL), 0.183 in experiment [3] (setting [6]), 0.266 in experiment [3] (setting [7]) and 0.414 in experiment [3] (setting [8]).
For `COc1ccc2[nH]cc(C=C3C(=O)Nc4ccc(NC(=O)CCN5CCCCC5)cc43)c2c1`, the “NF-kB SEAP reporter activity” value in experiment [1] (setting [4]) was found to be 1.4; in experiment [1] (setting [5]), 2.
Regarding `Cc1[nH]c(C=C2C(=O)Nc3ccc(F)cc32)c(C)c1C(=O)NCCN1CCCC1`, the “NF-kB SEAP reporter activity” value in experiment [1] (library stock concentration (final ~1000-fold dilution): 2 mM, cytotoxicity flag (confluency mask): not cytotoxic, agonist: MPLA (TLR4) […]) worked out at 0.63.
With `CCS(=O)(=O)Nc1ccc2c(c1)/C(=C(/Nc1ccc(CN3CCCCC3)cc1)c1ccccc1)C(=O)N2`, the “NF-kB SEAP reporter activity” value in experiment [1] (setting [4]) was 0.214; in experiment [1] (setting [5]), 0.227.
On to `CCS(=O)(=O)Nc1ccc2c(c1)/C(=C(/Nc1ccc(CN3CCCCC3)cc1)c1ccccc1)C(=O)N2` (library stock concentration (final ~1000-fold dilution): 10 mM), for which the “NF-kB SEAP reporter activity” value in experiment [2] (agonist: LPS (TLR4) 0.1 ug/mL) was determined as 0.196; in experiment [2] (setting [6]), 0.197; in experiment [2] (setting [7]) it was 0.0873; in experiment [2] (setting [8]), 0.163.
As to `COc1ccc2[nH]cc(C=C3C(=O)Nc4ccc(NC(=O)CCN5CCCCC5)cc43)c2c1` (library stock concentration (final ~1000-fold dilution): 10 mM), the “NF-kB SEAP reporter activity” value in experiment [2] (agonist: LPS (TLR4) 0.1 ug/mL) worked out at 4.16; in experiment [2] (setting [6]), 0.42; in experiment [2] (setting [7]), 1.36; in experiment [2] (setting [8]), 2.01.
Take `CO[C@H](c1c(NC(=O)Nc2cnc(-n3nccn3)c(Cl)c2)cnc2cc(Cl)nn12)[C@@H](C)OC`: the “NF-kB SEAP reporter activity” value in experiment [1] (setting [9]) came out at 0.986; in experiment [1] (setting [10]), 0.994.
As to `CO[C@H](c1c(NC(=O)Nc2cnc(-n3nccn3)c(Cl)c2)cnc2cc(Cl)nn12)[C@@H](C)OC` (library stock concentration (final ~1000-fold dilution): 10 mM), the “NF-kB SEAP reporter activity” value in experiment [3] (agonist: LPS (TLR4) 0.1 ug/mL) amounted to 1.37; in experiment [3] (setting [6]), 0.862; in experiment [3] (setting [7]), 0.76; in experiment [3] (setting [8]), 0.777.
For the compound `C=Cc1c(C)c2cc3nc(cc4[nH]c(cc5nc(cc1[nH]2)C(C)=C5CCC(=O)O)c(CCC(=O)OC)c4C)C1(C)C3=CC=C(C(=O)OC)C1C(=O)OC` (centres undefined), the “NF-kB SEAP reporter activity” value came to 0.297 in experiment [1] (setting [4]) and 0.349 in experiment [1] (setting [5]).
In the case of `C=Cc1c(C)c2cc3nc(cc4[nH]c(cc5nc(cc1[nH]2)C(C)=C5CCC(=O)O)c(CCC(=O)OC)c4C)C1(C)C3=CC=C(C(=O)OC)C1C(=O)OC` (centres undefined) (library stock concentration (final ~1000-fold dilution): 10 mM), the “NF-kB SEAP reporter activity” value worked out at 0.243 in experiment [2] (agonist: LPS (TLR4) 0.1 ug/mL), 0.233 in experiment [2] (setting [6]), 0.193 in experiment [2] (setting [7]) and 0.191 in experiment [2] (setting [8]).
Take `CNC(=O)c1cccc(-c2ccc3c(N4CCOCC4C)nc(N4CCOCC4C)nc3n2)c1` (centres undefined) (library stock concentration (final ~1000-fold dilution): 10 mM): the “NF-kB SEAP reporter activity” value in experiment [3] (agonist: LPS (TLR4) 0.1 ug/mL) worked out at 1.11; in experiment [3] (setting [6]) it was 0.489; in experiment [3] (setting [7]), 0.376; in experiment [3] (setting [8]), 0.57.
Regarding `CNC(=O)c1cccc(-c2ccc3c(N4CCOCC4C)nc(N4CCOCC4C)nc3n2)c1` (centres undefined), the “NF-kB SEAP reporter activity” value is 1.13 in experiment [1] (setting [9]) and 1.22 in experiment [1] (setting [10]).
In the case of `Oc1c(Cl)cc(Cl)cc1Sc1cc(Cl)cc(Cl)c1O` (library stock concentration (final ~1000-fold dilution): 10 mM), the “NF-kB SEAP reporter activity” value in experiment [2] (agonist: LPS (TLR4) 0.1 ug/mL) stood at 3.19; in experiment [2] (setting [6]) it was 1.08; in experiment [2] (setting [7]), 0.362; in experiment [2] (setting [8]) it was 0.801.
Consider `Oc1c(Cl)cc(Cl)cc1Sc1cc(Cl)cc(Cl)c1O`, for which the “NF-kB SEAP reporter activity” value was determined as 1.81 in experiment [1] (setting [4]) and 1.6 in experiment [1] (setting [5]).
The corresponding values for `CCC1(O)C(=O)OCc2c1cc1n(c2=O)Cc2cc3c(CN(C)C)c(O)ccc3nc2-1.Cl` (centres undefined) are 2.3 and 2.16.
Regarding `CCC1(O)C(=O)OCc2c1cc1n(c2=O)Cc2cc3c(CN(C)C)c(O)ccc3nc2-1.Cl` (centres undefined) (library stock concentration (final ~1000-fold dilution): 10 mM), the “NF-kB SEAP reporter activity” value was determined as 2.73 in experiment [2] (agonist: LPS (TLR4) 0.1 ug/mL), 2.71 in experiment [2] (setting [6]), 0.868 in experiment [2] (setting [7]) and 1.35 in experiment [2] (setting [8]).
For `CCC1(O)C(=O)OCc2c1cc1n(c2=O)Cc2cc3c(CN(C)C)c(O)ccc3nc2-1` (centres undefined), the “NF-kB SEAP reporter activity” value in experiment [1] (setting [9]) was 1.46; in experiment [1] (setting [10]), 1.93.
In the case of `CCC1(O)C(=O)OCc2c1cc1n(c2=O)Cc2cc3cc(O)ccc3nc2-1` (centres undefined) (library stock concentration (final ~1000-fold dilution): 10 mM), the “NF-kB SEAP reporter activity” value in experiment [3] (agonist: LPS (TLR4) 0.1 ug/mL) is 1.08; in experiment [3] (setting [6]), 0.937; in experiment [3] (setting [7]), 1.07; in experiment [3] (setting [8]), 1.14; in experiment [2] (agonist: LPS (TLR4) 0.1 ug/mL), 1.9; in experiment [2] (setting [6]), 2.17. In addition, the “NF-kB SEAP reporter activity” value in experiment [2] (setting [7]) stood at 1.03; in experiment [2] (setting [8]), 1.5.
Regarding `CCC1(O)C(=O)OCc2c1cc1n(c2=O)Cc2cc3cc(O)ccc3nc2-1` (centres undefined), the “NF-kB SEAP reporter activity” value in experiment [1] (setting [4]) was 2.34; in experiment [1] (setting [5]), 2; in experiment [1] (setting [9]), 0.896; in experiment [1] (setting [10]), 0.856.
Take `CCC1(O)C(=O)OCc2c1cc1n(c2=O)Cc2cc3c(CN(C)C)c(O)ccc3nc2-1` (centres undefined) (library stock concentration (final ~1000-fold dilution): 10 mM): the “NF-kB SEAP reporter activity” value is 2.01 in experiment [3] (agonist: LPS (TLR4) 0.1 ug/mL), 1.59 in experiment [3] (setting [6]), 0.849 in experiment [3] (setting [7]) and 1.27 in experiment [3] (setting [8]).
`Cc1nnc(C(C)C)n1C1CC2CCC(C1)N2CCC(NC(=O)C1CCC(F)(F)CC1)c1ccccc1` (centres undefined): the “NF-kB SEAP reporter activity” value in experiment [1] (setting [9]) was found to be 0.968; in experiment [1] (setting [10]), 1.
For `Cc1nnc(C(C)C)n1C1CC2CCC(C1)N2CCC(NC(=O)C1CCC(F)(F)CC1)c1ccccc1` (centres undefined) (library stock concentration (final ~1000-fold dilution): 10 mM), the “NF-kB SEAP reporter activity” value in experiment [3] (agonist: LPS (TLR4) 0.1 ug/mL) was determined as 0.973; in experiment [3] (setting [6]) it was 1.04; in experiment [3] (setting [7]), 1.06; in experiment [3] (setting [8]) it was 1.11.
